Experimental findings from the supplement of paper PMC10477191 are described below.

Each structure is given as a SMILES string. ± gives the standard deviation of the averaged measurements.

The test system of this test is Drosophila virilis antennal basiconic sensillum AB9. Nature of the test: odor-evoked OSN spike response (post minus pre-stimulus); higher = stronger neuronal excitation. The note with it: odor dilution: 10^-4. The method, then:
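Single sensillum recordings from antennal basiconic sensilla of D. virilis. A 500 ms pulse of odorant (10^-4 in mineral oil or DMSO) was delivered; the response is the change in spike frequency between the 1 s pre- and post-stimulus windows (spikes/s).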
Consider `CC(C)=O` [acetone], for which the “odor-evoked OSN spike response” value amounted to 93.7 ± 30 spikes/s.
